# According to PubChem BioAssay (NCI):
# Compounds without any hit were thinned out: in the full panel of roughly 79,000, 15% have a hit. Values without a mark were called inactive. Activity calls are given as the source filed them. Cut-off read from the data, not from the text of the source: active = growth inhibition above about 70%; inactive = the rest.
# Tests used:
# [1] = NCI Yeast Anticancer Drug Screen. Data for the rad52 strain (AID 147);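 note: 0% = growth of vehicle-treated control cultures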; settings: S. cerevisiae rad52 mutant growth inhibition, stronger effect = higher value
# How it was run: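 Yeast strain carrying a DNA damage repair alteration was exposed to test compounds. Growth inhibition was measured relative to vehicle-treated controls.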
# [2] = NCI Yeast Anticancer Drug Screen. Data for the wt1 strain (AID 149);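 note: 0% = growth of vehicle-treated wt1 cultures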; settings: S. cerevisiae wt1 strain (SPY 50644) growth inhibition, stronger effect = higher value
# How it was run: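 Growth inhibition read against vehicle controls after compound exposure of the wt1 yeast strain.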
# [3] = NCI Yeast Anticancer Drug Screen. Data for the rad50EPP+ strain (AID 151);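 note: 0% = growth of vehicle-treated control cultures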; settings: S. cerevisiae rad50 mutant strain, stronger effect = higher value
# How it was run: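 Yeast strain carrying rad50 alteration (rad50EPP+) exposed to compounds; growth inhibition measured relative to vehicle-treated controls.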
# [4] = NCI Yeast Anticancer Drug Screen. Data for the mgt1 strain (AID 153); settings: S. cerevisiae mgt1 mutant growth inhibition, stronger effect = higher value
# How it was run: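 Yeast mgt1 strain (DNA repair/cell-cycle alteration panel) exposed to compounds; growth inhibition measured relative to vehicle-treated controls.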
# [5] = NCI Yeast Anticancer Drug Screen. Data for the rad50 strain (AID 155);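 note: 0% = growth of vehicle-only cultures of the same strain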; settings: S. cerevisiae rad50 strain growth inhibition, stronger effect = higher value
# How it was run: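 Readout: growth inhibition relative to vehicle-treated cultures. Compound exposure was carried out in a genetically defined yeast strain deficient in DNA damage repair.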
# [6] = NCI Yeast Anticancer Drug Screen. Data for the mec2-1 strain (AID 157); settings: S. cerevisiae mec2-1 strain, stronger effect = higher value
# How it was run: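 mec2-1 yeast strain, carrying an alteration in DNA damage repair or cell cycle control, was exposed to compounds; growth inhibition was measured relative to vehicle-treated controls.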
# [7] = NCI Yeast Anticancer Drug Screen. Data for the rad14 strain (AID 159);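 note: 0% = growth of vehicle-treated control cultures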; settings: S. cerevisiae rad14 strain growth inhibition, stronger effect = higher value
# How it was run: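 Growth inhibition vs vehicle controls; genetically altered yeast strain (DNA damage repair defect) treated with test compounds.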
# [8] = NCI Yeast Anticancer Drug Screen. Data for the sgs1 mgt1 strain (AID 161);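 note: 0% = growth of cultures given vehicle only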; settings: S. cerevisiae sgs1 mgt1 strain, stronger effect = higher value
# How it was run: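 Yeast cells carrying a defined DNA-repair defect were exposed to test compounds. Growth inhibition was measured relative to vehicle-treated controls.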
# [9] = NCI Yeast Anticancer Drug Screen. Data for the CLN2oe strain (AID 163);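 note: 0% = growth of vehicle-only control cultures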; settings: S. cerevisiae CLN2oe strain, stronger effect = higher value
# How it was run: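 Yeast cells carrying a defined cell-cycle control alteration were exposed to test compounds. Growth inhibition was scored against vehicle-treated control cultures.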
# [10] = NCI Yeast Anticancer Drug Screen. Data for the cln2 rad14 strain (AID 165);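 note: 0% = growth equal to vehicle treated cultures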; settings: S. cerevisiae cln2 rad14 strain, stronger effect = higher value
# How it was run: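 Yeast carrying cln2 and rad14 alterations (cell cycle control and DNA damage repair) were exposed to compounds. Growth inhibition was measured against vehicle-treated controls.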
# [11] = NCI Yeast Anticancer Drug Screen. Data for the bub3 strain (AID 167); settings: S. cerevisiae bub3 mutant strain, stronger effect = higher value
# How it was run: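 Readout: yeast growth inhibition, expressed relative to vehicle-only wells. The test organism is a mutant strain from a panel with lesions in DNA repair or checkpoint genes.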
# [12] = NCI Yeast Anticancer Drug Screen. Data for the wt2 strain (AID 169);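 note: 0% = growth of vehicle-treated yeast cultures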; settings: S. cerevisiae wt2 strain growth inhibition, stronger effect = higher value
# How it was run: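 Yeast cells were exposed to test compounds, and growth inhibition was measured relative to vehicle-treated controls.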
# [13] = NCI Yeast Anticancer Drug Screen. Data for the mlh1 strain (AID 171);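 note: 0% = growth of vehicle-treated control cultures of the same strain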; settings: S. cerevisiae mlh1 strain growth inhibition, stronger effect = higher value
# How it was run: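 Yeast carrying a defined genetic alteration in DNA damage repair or cell cycle control were exposed to test compounds. Growth inhibition was measured relative to vehicle-treated controls.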
# [14] = NCI Yeast Anticancer Drug Screen. Data for the sgs1 strain (AID 173);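 note: 0% = growth of vehicle-only control cultures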; settings: S. cerevisiae sgs1 mutant, stronger effect = higher value
# How it was run: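 Yeast mutant strains carrying defined defects in DNA damage repair or cell cycle control were exposed to test compounds. Growth inhibition was scored against vehicle-treated controls.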
# [15] = NCI Yeast Anticancer Drug Screen. Data for the mlh1 rad18 strain (AID 175); settings: S. cerevisiae mlh1 rad18 strain growth inhibition, stronger effect = higher value
# How it was run: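 Growth inhibition of the yeast strain was measured after compound exposure and expressed relative to vehicle-treated controls. The strain carries defined defects in DNA damage repair.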
# [16] = NCI Yeast Anticancer Drug Screen. Data for the rad18 strain (AID 177); settings: S. cerevisiae rad18 mutant growth inhibition, stronger effect = higher value
# How it was run: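 Yeast carrying a defined DNA damage repair alteration were exposed to compounds. Growth inhibition was expressed relative to vehicle-treated controls.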
# [17] = at 5.0 µM (retest, dose inferred, filed as 0.5)
# [18] = at 50.0 µM (retest, dose inferred, filed as 5.0)
structure (smiles),measurement,setting,value
Cc1cccc(/C=N/NC(=S)NC2CCCCC2)n1,growth inhibition,[1]; at 1.2 µM,-8%
same,growth inhibition,[1]; at 3.7 µM,-9%
same,growth inhibition,[1]; at 11.0 µM,-8%
same,growth inhibition,[1]; at 33.0 µM,9%
same,growth inhibition,[1]; at 100.0 µM,6%
same,growth inhibition,[2]; at 1.2 µM,-7%
same,growth inhibition,[2]; at 3.7 µM,-6%
same,growth inhibition,[2]; at 11.0 µM,-4%
same,growth inhibition,[2]; at 33.0 µM,10%
same,growth inhibition,[2]; at 100.0 µM,6%
same,growth inhibition,[3]; at 1.2 µM,-8%
same,growth inhibition,[3]; at 3.7 µM,-8%
same,growth inhibition,[3]; at 11.0 µM,-13%
same,growth inhibition,[3]; at 33.0 µM,-13%
same,growth inhibition,[3]; at 100.0 µM,-12%
same,growth inhibition,[4]; at 1.2 µM,-5%
same,growth inhibition,[4]; at 3.7 µM,-8%
same,growth inhibition,[4]; at 11.0 µM,19%
same,growth inhibition,[4]; at 33.0 µM,20%
same,growth inhibition,[4]; at 100.0 µM,21%
same,growth inhibition,[5]; at 1.2 µM,-7%
same,growth inhibition,[5]; at 3.7 µM,-9%
same,growth inhibition,[5]; [17],-32%
same,growth inhibition,[5]; at 11.0 µM,-33%
same,growth inhibition,[5]; at 33.0 µM,13%
same,growth inhibition,[5]; [18],77% (active)
same,growth inhibition,[5]; at 50.0 µM,39.5%
same,growth inhibition,[5]; at 100.0 µM,7%
same,growth inhibition,[6]; at 1.2 µM,1%
same,growth inhibition,[6]; at 3.7 µM,-6%
same,growth inhibition,[6]; [17],-23%
same,growth inhibition,[6]; at 11.0 µM,-5%
same,growth inhibition,[6]; at 33.0 µM,11%
same,growth inhibition,[6]; [18],64%
same,growth inhibition,[6]; at 50.0 µM,54.8%
same,growth inhibition,[6]; at 100.0 µM,8%
same,growth inhibition,[7]; at 1.2 µM,-7%
same,growth inhibition,[7]; at 3.7 µM,-15%
same,growth inhibition,[7]; at 11.0 µM,-11%
same,growth inhibition,[7]; at 33.0 µM,28%
same,growth inhibition,[7]; at 100.0 µM,26%
same,growth inhibition,[8]; [17],-25%
same,growth inhibition,[8]; [18],51%
same,growth inhibition,[8]; at 50.0 µM,70.8% (active)
same,growth inhibition,[9]; at 1.2 µM,-14%
same,growth inhibition,[9]; at 3.7 µM,-17%
same,growth inhibition,[9]; at 11.0 µM,-23%
same,growth inhibition,[9]; at 33.0 µM,18%
same,growth inhibition,[9]; at 100.0 µM,12%
same,growth inhibition,[10]; [17],-24%
same,growth inhibition,[10]; [18],20%
same,growth inhibition,[10]; at 50.0 µM,40.6%
same,growth inhibition,[11]; at 1.2 µM,-6%
same,growth inhibition,[11]; at 3.7 µM,-3%
same,growth inhibition,[11]; [17],-30%
same,growth inhibition,[11]; at 11.0 µM,16%
same,growth inhibition,[11]; at 33.0 µM,32%
same,growth inhibition,[11]; [18],79% (active)
same,growth inhibition,[11]; at 50.0 µM,72.7% (active)
same,growth inhibition,[11]; at 100.0 µM,20%
same,growth inhibition,[12]; at 1.2 µM,-4%
same,growth inhibition,[12]; at 3.7 µM,-4%
same,growth inhibition,[12]; at 11.0 µM,1%
same,growth inhibition,[12]; at 33.0 µM,26%
same,growth inhibition,[12]; at 100.0 µM,18%
same,growth inhibition,[13]; at 1.2 µM,-6%
same,growth inhibition,[13]; at 3.7 µM,-4%
same,growth inhibition,[13]; at 11.0 µM,-3%
same,growth inhibition,[13]; at 33.0 µM,12%
same,growth inhibition,[13]; at 100.0 µM,8%
same,growth inhibition,[14]; at 1.2 µM,-3%
same,growth inhibition,[14]; at 3.7 µM,-2%
same,growth inhibition,[14]; at 11.0 µM,9%
same,growth inhibition,[14]; at 33.0 µM,40%
same,growth inhibition,[14]; at 100.0 µM,29%
same,growth inhibition,[15]; [17],-19%
same,growth inhibition,[15]; [18],55%
same,growth inhibition,[15]; at 50.0 µM,62.5%
same,growth inhibition,[16]; at 1.2 µM,-5%
same,growth inhibition,[16]; at 3.7 µM,-4%
same,growth inhibition,[16]; at 11.0 µM,3%
same,growth inhibition,[16]; at 33.0 µM,20%
same,growth inhibition,[16]; at 100.0 µM,19%
